From PubChem BioAssay (NCATS)
Inconclusive results are not listed. Entries that show only a call come without a potency. Activity calls are given as the source filed them. The call rests on the fitted dose curve; in most records, active means well fitted inhibition curve with a large enough effect; inconclusive means small, poorly fitted or top-dose-only effect; inactive means flat fitted curve, though single readings scatter.

Target: Calcium and integrin-binding protein 1 (Homo sapiens) (UniProt Q99828)
Assay: Primary qHTS for Identification of Calcium Integrin Binding Protein 1 (CIB1) Competitor (AID 1508620);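 further: GST tagged CIB1 binding a fluorescein labelled alphaIIb integrin peptide tracer; top concentration of the series differs between compounds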
Conditions: CIB1-GST / FITC-alphaIIb peptide fluorescence polarization; series mostly up to 114 µM
Outline: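 Fluorescence polarization competition: CIB1-GST (1 uM final) preincubated with compound 15 min at room temperature, then FITC-labeled alphaIIb peptide (100 nM final) added for another 15 min. Polarization read at Ex 480/Em 540.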

Calcium and integrin-binding protein 1 (Homo sapiens), sequence (Q99828 whole entry, looked up): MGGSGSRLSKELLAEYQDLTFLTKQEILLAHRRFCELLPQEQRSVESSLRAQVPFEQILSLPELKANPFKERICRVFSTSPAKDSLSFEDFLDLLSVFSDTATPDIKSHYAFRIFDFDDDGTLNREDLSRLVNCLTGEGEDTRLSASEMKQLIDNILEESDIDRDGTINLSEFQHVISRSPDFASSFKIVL

Compound	Potency
Cc1cc(N[S+](=O)([O-])c2ccc(NC(=O)Cc3ccc4nccnc4c3)cc2)no1	inactive
CCn1cnc2c(Nc3ccc(CCC(=O)N=C(N)N)cc3)nc(C#N)nc21	inactive
CC(=O)Nc1sc2c(c1-c1cccc3c1sc1ccccc13)CCNC2	inactive
CC(=O)Nn1c(C)nc2sc3c(c2c1=O)CCNC3	inactive
O=C(O)c1cccc(-n2cccc2/C=C2/C(=O)N(Cc3ccc(F)cc3)C(=O)N2Cc2ccc(F)cc2)c1	inactive
CN(Cc1ccco1)c1ncnc2ccc(-c3cccc(Cl)c3)cc12	inactive
Cc1ccnc(NC(=S)N2CCN(c3cc(C(F)(F)F)cc(C(F)(F)F)c3)CC2)c1	inactive
Clc1cccc(-c2ccc3ncnc(NCc4ccc5c(c4)OCO5)c3c2)c1	inactive
O=C(Nc1ccc2ccccc2c1)Nc1nnc(-c2ccc(O)cc2)s1	inactive
O=c1c2ccccc2nc2sc(Nc3cccc4ccccc34)nn12	inactive
O=C1CCc2cc(S(=O)(=O)Nc3cccc(C(F)(F)F)c3)ccc2N1	inactive
Fc1cc(-c2nc(Nc3ccc(F)c(F)c3)c3ccccc3n2)ccn1	inactive
O=S(=O)(c1ccc2c(c1)OCCO2)N1CCN(S(=O)(=O)c2ccc(Br)cc2F)CC1	inactive
COC(=O)c1c(NC(=O)COC(=O)c2ccc(Cl)cc2[N+](=O)[O-])sc2c1CCCCC2	inactive
C[C@H](NC(c1ccc(F)cc1)c1ccc2cccnc2c1O)c1ccccc1 (some centres undefined)	inactive
O=C(Nc1ccc2c(c1)CCC2)Nc1nnc(-c2ccncc2)s1	inactive
[O-][n+]1onc(-c2ccccc2)c1CO	inactive
Cc1ccc(NS(=O)(=O)c2ccc3c(c2)N(C)C(=O)CO3)cc1C	inactive
COc1cc(O)c(C(CC(=O)N2CCC(c3ccccc3)CC2)c2ccc3c(c2)OCO3)c(OC)c1 (centres undefined)	inactive
CC(=O)Nc1sc2c(c1-c1ccc3nc[nH]c3c1)CCNC2	inactive
Cc1ccc(NS(=O)(=O)c2cc3c(cc2NCC(C)(C)O)NC(=O)CC3)cc1C	inactive
CC1=C(C(=O)Nc2nnc(-c3ccccc3)s2)C(c2nn(C)cc2Cl)N=C(Nc2nc3ccccc3o2)N1 (centres undefined)	inactive
C=CCNc1oc(-c2cccc(Cl)c2)nc1C#N	inactive
O=C(Nc1ccc(Cl)c([N+](=O)[O-])c1)Nc1nnc(C2CCCCC2)s1	inactive
